Measurements taken from the supplement of paper PMC13380429.

System: Vero E6 infected with SARS-CoV-2
Experiment: inhibition of SARS-CoV-2 cytopathic effect; higher = more antiviral protection, active = above 15
Conditions: 48 h

Measured: inhibition of SARS-CoV-2 cytopathic effect

O=C(Nc1ccccc1C(=O)Nc1ccc(CCO)cc1)c1ccc([N+](=O)[O-])cc1
inactive: 1 nM -0.75% | 8.33 nM 0.23% | 100 nM -1.82% | 833.33 nM -1.34% | 10000 nM -1.2%

CN1CCc2c(c3ccccc3n2Cc2ccc(C(=O)NO)cc2)C1 [tubastatin-A]
inactive: 1 nM -0.32% | 8.33 nM 0.16% | 100 nM 1.09% | 833.33 nM -1.27% | 10000 nM -6.46%

CC(=O)N[C@@H](CC(=O)O)C(=O)N[C@@H](CCC(=O)O)C(=O)O [spaglumic-acid]
inactive: 1 nM -1.79% | 8.33 nM -1.97% | 100 nM -2.69% | 833.33 nM -1.39% | 10000 nM -1.24%

CN(C)[C@@H](CCOc1cccc2ccccc12)c1ccccc1 [dapoxetine]
inactive: 1 nM 1.42% | 8.33 nM 3.51% | 100 nM 1.54% | 833.33 nM 0.31% | 10000 nM 1.17%

CC1(N)CCN(c2cnc(-c3cccc(Cl)c3Cl)c(N)n2)CC1
inactive: 1 nM -2.86% | 8.33 nM 2.23% | 100 nM 2.58% | 833.33 nM -1.51% | 10000 nM -9.83%

Cn1cc(C2=C(c3cn(CCCSC(=N)N)c4ccccc34)C(=O)NC2=O)c2ccccc21 [bisindolylmaleimide-IX]
inactive: 1 nM -1.28% | 8.33 nM -0.79% | 100 nM -3.04% | 833.33 nM 1% | 10000 nM -1.54%

Cc1cc2c(s1)Nc1ccccc1N=C2N1CCN(C)CC1 [olanzapine]
inactive: 1 nM -1.67% | 8.33 nM -2.18% | 100 nM -0.41% | 833.33 nM 8.51% | 10000 nM 1.41%

Cc1ccc(C(C)C)c(O)c1 [thymol]
inactive: 1 nM 2.55% | 8.33 nM -2.55% | 100 nM -2.75% | 833.33 nM -1.48% | 10000 nM -1.32%

CCCc1nc(C(C)(C)O)c(C(=O)OCc2oc(=O)oc2C)n1Cc1ccc(-c2ccccc2-c2nnn[nH]2)cc1 [olmesartan-medoxomil]
inactive: 1 nM -1.27% | 8.33 nM 0.1% | 100 nM -1.32% | 833.33 nM 1.87% | 10000 nM 0.55%

C=CC(=O)Nc1cccc(Oc2nc(Nc3ccc(N4CCN(C)CC4)cc3)ncc2Cl)c1
inactive: 1 nM -1.99% | 8.33 nM 1.76% | 100 nM -2.31% | 833.33 nM -12.8% | 10000 nM -1.76%

NCCCCN [putrescine]
inactive: 1 nM 2.4% | 8.33 nM 3.44% | 100 nM -0.12% | 833.33 nM 4.47% | 10000 nM 0.82%

COc1ccc(-c2ccc3ncc4c(c3c2)n(-c2ccc(N3CCNCC3)c(C(F)(F)F)c2)c(=O)n4C)cn1
inactive: 1 nM 0.99% | 8.33 nM 2.5% | 100 nM -0.69% | 833.33 nM -8.37% | 10000 nM -23.9%

CCC1NC(=O)c2cc(S(N)(=O)=O)c(Cl)cc2N1 (stereo not given) [quinethazone]
inactive: 1 nM -8.29% | 8.33 nM -6.61% | 100 nM -4.32% | 833.33 nM -5.24% | 10000 nM -5.16%

C1=N/C2=N/c3ccc(OCCN4CCCC4)c(c3)COC/C=C/COCc3cccc(c3)C(=C1)N2 [pacritinib]
inactive: 1 nM -0.44% | 8.33 nM 0.71% | 100 nM 0.95% | 833.33 nM 0.27% | 10000 nM -15%

Cc1cc([N+](=O)[O-])ccc1NS(=O)(=O)c1cc(Cl)ccc1Cl
inactive: 1 nM -3.81% | 8.33 nM -2.34% | 100 nM -0.48% | 833.33 nM 0.28% | 10000 nM 2.09%

CCCOCCn1c(=O)c(N2CCN(CCO)CC2)nc2cnc(-c3ccc(OC)nc3)cc21
inactive: 1 nM 0.37% | 8.33 nM 0.25% | 100 nM -0.91% | 833.33 nM -1.66% | 10000 nM -1.9%

O=C(CSc1nc2c(c(=O)n1-c1ccccc1)SCC2)Nc1ccc(-c2ccccc2)cn1
inactive: 1 nM 2.66% | 8.33 nM -2.46% | 100 nM 3.88% | 833.33 nM 1.2% | 10000 nM -2.73%

CN1CCN(c2ccc(C(=O)Nc3n[nH]c4ccc(Cc5cc(F)cc(F)c5)cc34)c(NC3CCOCC3)c2)CC1 [entrectinib]
inactive: 1 nM 4% | 8.33 nM 2.95% | 100 nM -2.01% | 833.33 nM -2.36% | 10000 nM -12.4%
